From PubChem BioAssay
Pol iota inh = inhibitors of human DNA polymerase iota; Q9UNA4; AID 588590; Pol iota fluorescent replication assay, 10 min; Potency, µM (titrated, usually from 115 µM), without a hit: at the highest dose activity, negative = inhibition, most hits filed as inhibitors; hit rate 1% among 390,000; further: potency means the concentration at half of the fitted maximal effect
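Fluorescent replication assay read twice, at 0 min and 10 min after adding 50 nM (final) substrate. Enzyme (10 nM) and compounds were first incubated 15 min at room temperature; enzyme-free buffer wells were negative controls.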
PI5P4Ka inh = blocks human PI5P4K alpha kinase activity; P48426; PI5P4Kalpha enzyme, ADP-Glo luminescence, 60 min; hits give low values; max response, %; hit rate 1.2% among 330,000; AID 652105; active means max response of -50% or lower; inconclusive means between -30% and -50%; inactive means -30% or higher; further: value at the top dose of about 77 µM; on the % scale 0 is the no-effect control and ±100 the full control effect
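Enzyme plus substrate dispensed, test compounds pinned in, then ATP (5 microM final) added. After 60 min at RT, ADP-Glo reagent 1 for 45 min and reagent 2 for 30 min preceded luminescence imaging.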
POLK inh = blocks human DNA polymerase kappa activity; Q9UBT6; Potency, µM (highest dose often 107 µM), for inactives: at the highest dose activity, negative = inhibition, hits mostly inhibitors; purified Pol kappa, fluorescent DNA synthesis assay, 10 min; hit rate 0.53% among 400,000; AID 588579; further: potency means the concentration at half of the fitted maximal effect; on the % scale 0 is the no-effect control and ±100 the full control effect
Target sequence (Q9UBT6 whole entry, looked up): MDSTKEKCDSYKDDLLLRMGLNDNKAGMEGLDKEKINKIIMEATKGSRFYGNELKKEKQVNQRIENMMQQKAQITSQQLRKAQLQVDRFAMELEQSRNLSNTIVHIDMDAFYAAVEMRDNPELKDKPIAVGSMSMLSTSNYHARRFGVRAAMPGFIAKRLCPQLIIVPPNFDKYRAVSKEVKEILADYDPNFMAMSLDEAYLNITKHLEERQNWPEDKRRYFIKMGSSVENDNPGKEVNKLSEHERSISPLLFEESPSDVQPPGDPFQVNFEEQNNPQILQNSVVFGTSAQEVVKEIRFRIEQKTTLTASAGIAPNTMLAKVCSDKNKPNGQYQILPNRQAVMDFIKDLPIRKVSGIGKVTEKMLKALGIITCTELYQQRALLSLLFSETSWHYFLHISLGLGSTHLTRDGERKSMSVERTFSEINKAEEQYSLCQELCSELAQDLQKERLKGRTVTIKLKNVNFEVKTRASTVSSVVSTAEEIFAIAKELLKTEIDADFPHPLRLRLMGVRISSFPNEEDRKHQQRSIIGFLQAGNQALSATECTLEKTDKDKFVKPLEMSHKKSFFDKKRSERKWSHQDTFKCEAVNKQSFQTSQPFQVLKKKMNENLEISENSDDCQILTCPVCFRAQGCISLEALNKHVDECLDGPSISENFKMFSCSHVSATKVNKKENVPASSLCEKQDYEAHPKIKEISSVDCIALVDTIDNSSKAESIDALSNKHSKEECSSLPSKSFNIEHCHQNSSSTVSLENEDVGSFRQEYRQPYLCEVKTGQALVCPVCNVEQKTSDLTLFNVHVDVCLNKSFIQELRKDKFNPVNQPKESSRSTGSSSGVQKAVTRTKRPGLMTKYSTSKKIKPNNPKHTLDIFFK
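Inhibition of 10 nM Pol kappa is measured by a fluorescent read-out at 0 and 10 min following addition of 50 nM substrate (final), with a 15-min room-temperature compound preincubation.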
POLH inh = inhibitors of human DNA polymerase eta; recombinant Pol eta, fluorescent DNA replication assay; Potency, µM (series often up to 114 µM), for inactives: at the highest dose activity change, negative = inhibition, most hits filed as inhibitors; hit rate 1.2% among 390,000; further: potency means the concentration at half of the fitted maximal effect; on the % scale 0 is the no-effect control and ±100 the full control effect
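Fluorescent replication assay: 50 nM final substrate added after a 15 min room-temperature compound preincubation with 10 nM enzyme. Signal taken at 0 min and again at 10 min.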
Pol beta inh = inhibitors of human DNA polymerase beta | P06746 | Pol beta primer extension/strand displacement, fluorescence kinetic | Potency, µM (highest dose often 114 µM), without a hit: top-dose activity change, negative = inhibition, actives largely listed as inhibitors | hit rate 1.3% among 340,000; further: potency means the concentration at half of the fitted maximal effect; on the % scale 0 is the no-effect control and ±100 the full control effect
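Pol beta (10 nM) was preincubated with compound for 15 min at room temperature. The reaction was then started with 50 nM substrate and read immediately and after a further 10 min at room temperature.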
WRN helicase inh = inhibitors of human WRN helicase | Q14191 | WRN helicase unwinding, fluorescent forked duplex, kinetic | Potency, µM (highest dose often 114 µM), for the others: at the top dose activity change, negative = inhibition, actives largely listed as inhibitors | hit rate 0.46% among 360,000 | AID 651768; further: potency means the concentration at half of the fitted maximal effect; on the % scale 0 is the no-effect control and ±100 the full control effect; nearly all actives have a fitted effect of over 55% in size
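Fluorescence dequenching readout, ex 525 nm/em 598 nm, kinetic mode: forked duplex DNA (100 nM final) with adjacent fluorophore and quencher unwound by WRN (20 nM final) with 2 mM ATP. Compound preincubation 15 min, room temperature.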
* hit, by the source's call; [ ] = remark or other dose. Compounds with a hit are over-represented: about 2.8% of the library has one in this group of screens. Unless noted, the call rests on the fitted dose curve; in most records, active means well fitted curve in the direction sought with a large enough effect; inconclusive means small, poorly fitted or top-dose-only effect, or another doubt; inactive means no such curve, though single readings can be large; an effect the other way counts as inactive or inconclusive.

For N#Cc1ccccc1OCC(=O)NC(=O)NCc1ccccc1 the results were Pol iota inh 54%, PI5P4Ka inh 9, POLK inh -3%, POLH inh -10%, Pol beta inh 2% and WRN helicase inh 1%.
For COc1cc(NC(=O)COc2ccc(-n3cnnn3)cc2)c(OC)cc1Cl the results were Pol iota inh -51%, PI5P4Ka inh inconclusive, POLK inh -25%, POLH inh -4%, Pol beta inh -28% and WRN helicase inh -10%.
For O=C(COC(=O)/C=C/c1ccco1)NCCN1C(=O)CSC1=O the results were Pol iota inh -16%, PI5P4Ka inh -8, POLK inh -20%, POLH inh 50µM* and WRN helicase inh -5%.
S=C1SCN(Cc2ccccc2)CN1Cc1ccccc1 was read as Pol iota inh -9%, PI5P4Ka inh 8, POLK inh -6%, POLH inh -16%, Pol beta inh -5% and WRN helicase inh -1%.
Fc1cccc(CSc2nc3ncc(Cl)cc3[nH]2)c1 was read as Pol iota inh 71µM*, PI5P4Ka inh -4, POLK inh -10%, POLH inh -22%, Pol beta inh 35µM* and WRN helicase inh -5%[11.6 µM].
For O=C(O)c1ccc(C2Nc3ccccc3-c3nnc(SCc4ccc(Cl)cc4)nc3O2)cc1 (centres undefined) the results were Pol iota inh inconclusive, POLK inh inconclusive, POLH inh -28% and Pol beta inh 25µM*.
`O=C(CNC(=O)Cc1ccccc1)N=Nc1c(O)[nH]c2ccccc12` gave Pol iota inh 62%, PI5P4Ka inh -3, POLK inh 4%, POLH inh -10%, Pol beta inh 2% and WRN helicase inh -8%.
`CCN(CC)c1nc2ccccc2n2cnnc12` gave Pol iota inh 89µM*, PI5P4Ka inh 0, POLK inh -7%, POLH inh -4%, Pol beta inh 8% and WRN helicase inh 0%.
CCc1ccc(CNC(=O)c2cc3c(=O)n(Cc4cccs4)ccc3nc2C)cc1 was read as Pol iota inh inconclusive, POLK inh -19%, POLH inh 11% and Pol beta inh 50µM*.
`CCCc1cnc2c(c1SCC(=O)Nc1ccc([N+](=O)[O-])cc1)c(=O)n(C)c(=O)n2C` gave Pol iota inh -7%, POLK inh -8%[60.1 µM], POLH inh 1% and Pol beta inh 1%.
O=C(CSc1nnc(SCc2cccc3ccccc23)s1)Nc1ccc(C(=O)O)cc1 was read as Pol iota inh -2%, PI5P4Ka inh -93*, POLK inh -7%, POLH inh 7%, Pol beta inh -6% and WRN helicase inh inconclusive.
CCOC(=O)c1cccc(NC(=O)CCc2c(C)nn(-c3ccc(N4CCOCC4)nn3)c2C)c1 was read as Pol iota inh 12%, POLK inh 0%, POLH inh 0% and Pol beta inh 7%.
NC(=S)NN=C1c2cc(Cl)ccc2-c2c1cc(Cl)cc2[N+](=O)[O-] was read as Pol iota inh 19%, PI5P4Ka inh -14, POLK inh 1%, POLH inh 2% and WRN helicase inh 1%.
For COc1cc2c(c(OC)c1OC)-c1ccc(OC)c(=O)cc1[C@@H](NC=O)CC2 the results were POLK inh 15%[60.1 µM].
For O/N=C(/CI)c1ccc2ccccc2c1 the results were Pol iota inh -14% and POLK inh 2%.
Screening CCCC(CCC(=O)Nc1cc([N+](=O)[O-])ccc1O)C(=O)O (centres undefined) returned Pol iota inh -11%, PI5P4Ka inh 6, POLK inh -15%, POLH inh 5%, Pol beta inh 22µM* and WRN helicase inh -5%.
For COc1ccc(C(=O)COC(=O)c2ccc3c(c2)OCO3)c(OC)c1 the results were Pol iota inh 79µM*, PI5P4Ka inh inconclusive, POLK inh inconclusive, POLH inh inconclusive and WRN helicase inh -25%.
`Nn1c(=S)[nH]c2sc3c(c2c1=O)CCCC3` gave Pol iota inh 25%, PI5P4Ka inh -70*, POLK inh 2%, POLH inh -12% and WRN helicase inh -19%.
COc1ccc(CNC(=O)Cn2ccc3cc(S(=O)(=O)N4CCCCC4)ccc32)c(OC)c1 was read as Pol iota inh -8%, POLK inh -5%, POLH inh -1% and Pol beta inh 12%.
O=C1C=CC(=O)N1N(c1ccccc1)c1ccccc1 was read as Pol iota inh 13%, PI5P4Ka inh -28, POLK inh -12%, POLH inh -4%, Pol beta inh 19% and WRN helicase inh 35µM*.
For Cc1ccc(/C=C/c2onc(C)c2S(=O)(=O)N2CCC(C(=O)NCC(C)c3ccccc3)CC2)cc1 (centres undefined) the results were Pol iota inh -16%, POLK inh -6%[60.1 µM], POLH inh 0% and Pol beta inh -2%.
`N#CCSc1ncnc2sc3c(c12)CCC3` gave Pol iota inh inconclusive, PI5P4Ka inh inconclusive, POLK inh inconclusive, POLH inh 89µM*, Pol beta inh inconclusive and WRN helicase inh -13%[57.1 µM].
`COc1ccc(CCCc2nnc(SCC(=O)Nc3ccc(F)cc3)o2)cc1C` gave Pol iota inh 9%, POLK inh -5%, POLH inh -11% and Pol beta inh 3%.
`COC(=O)c1ccc(C2Nc3ccc(/C(C)=N/NC(=O)C(OC)c4ccccc4)cc3C3C=CCC32)cc1` (centres undefined) gave Pol iota inh 16%, PI5P4Ka inh -66*, POLK inh -30%, POLH inh 10%, Pol beta inh 0% and WRN helicase inh -14%.
Screening CC1=Nc2ccccc2/C1=C\c1nc(-c2ccc(C(F)(F)F)cc2)oc1O returned Pol iota inh 8.9µM*, POLK inh -13%, POLH inh 55%, Pol beta inh 16% and WRN helicase inh inconclusive.
For CCOc1cc(CNc2ccc(O)cc2)cc(Br)c1OCc1ccccc1 the results were Pol iota inh 40µM*, POLK inh -10%, POLH inh -24% and Pol beta inh -2%.
O=c1cc(CN2CCN(Cc3ccccc3)CC2)c2ccc(O)c(O)c2o1 was read as Pol iota inh inconclusive, PI5P4Ka inh 28, POLK inh inconclusive, POLH inh 10µM*, Pol beta inh 2.5µM* and WRN helicase inh inconclusive.
`Cc1nc2ccn(Cc3cccs3)c(=O)c2cc1C(=O)NCc1ccc(Br)cc1` gave Pol iota inh inconclusive, POLK inh -1%, POLH inh -2% and Pol beta inh -12%.
